Data published in the supplement of paper PMC10849652.
Of roughly 8,800 targets only a part is listed; those with a hit were picked by preference. About 0.5% of all pairs of compound and target were hits.

Experiments:
Assay in all cases: log2 fold change, soluble protein after heating vs DMSO (PISA); higher = thermal stabilisation; K562 lysate, 10 uM; active = over 0.2 and 3.5 SD of the protein, either way, in both replicates (recomputed)
[1] = compound: CN1CC[C@H](c2c(O)cc(O)c3c(=O)cc(-c4ccccc4Cl)oc23)[C@H](O)C1 [alvocidib]
Outline: (§1)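 K562 pellets were dounce-homogenised in PBS pH 7.4 with 1 mM MgCl2, and the crude extract at 1 mg/mL protein was treated with 10 μM compound for 30 min. Aliquots were heated for 3 min across 48°C-58°C, pooled, and brought to 0.5% NP-40 at 4°C; soluble protein was the supernatant after 21,000xg for 90 min. Soluble protein was quantified by TMTpro 16plex LC-MS/MS with channel sums equalised, and reported as log2 fold change in thermal stability against DMSO controls, with values from duplicates.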

[2] = compound: CN1CCc2c(c3ccccc3n2Cc2ccc(C(=O)NO)cc2)C1 [Tubastatin A]
Outline: as §1

[3] = compound: CNC(=O)C1=CC=CC=C1NC2=NC(=NC=C2Cl)NC3=C(C=C(C=C3)N4CCOCC4)OC
Outline: as §1

[4] = compound: CNC(=O)c1ccc(Nc2ncc(C(F)(F)F)c(NCc3nccnc3N(C)S(C)(=O)=O)n2)cc1 [defactinib]
Outline: as §1

[5] = compound: CNc1nc(-c2ccc3c(N)n[nH]c3c2)cc(N2C[C@@H](C(=O)NC3CCCCC3)CC[C@H]2C)n1
Outline: as §1

[6] = compound: COC(=O)N[C@@H](C)CNc1nccc(-c2cn(C(C)C)nc2-c2cc(Cl)cc(NS(C)(=O)=O)c2F)n1 [encorafenib]
Outline: as §1

[7] = compound: COC(=O)[C@H](CCSC)NC(=O)C1=C(C=C(C=C1)NC[C@H](CS)N)C2=CC=CC=C2
Outline: as §1

[8] = compound: COc1cc(Nc2ncc3c(n2)-c2ccc(Cl)cc2C(c2c(F)cccc2OC)=NC3)ccc1C(=O)O [alisertib]
Outline: as §1

[9] = compound: COc1cc2nc(-c3cc(F)ccc3O)nc(N[C@@H]3CNC[C@H]3C(C)(C)O)c2cc1OC
Outline: as §1

[10] = compound: COc1cc2ncnc(Nc3ccc(F)c(Cl)c3)c2cc1OCCCN1CCOCC1 [gefitinib]
Outline: as §1

Measured: log2 fold change

MICU1 isoform 3 (UniProt Q9BPX6)
inactive: [1] 0.092 | [2] -0.065 | [3] 0 | [4] 0.026 | [5] -0.061 | [6] -0.037 | [7] -0.05 | [8] -0.025 | [9] -0.063 | [10] 0.023

MANEA (UniProt Q5SRI9)
inactive: [1] -0.078 | [2] -0.08 | [3] -0.016 | [4] 0.062 | [5] -0.09 | [6] 0.028 | [7] -0.07 | [9] 0.041

MITD1 (UniProt Q8WV92)
inactive: [1] 0.021 | [2] 0.046 | [3] 0.044 | [4] -0.038 | [5] -0.026 | [6] -0.04 | [7] 0.143 | [8] 0.041 | [9] 0.018 | [10] 0.022

MED16 (UniProt Q9Y2X0)
inactive: [1] 0.01 | [2] -0.093 | [3] 0.02 | [4] -0.014 | [5] 0.004 | [6] -0.011 | [7] 0.038 | [8] -0.015 | [9] -0.004 | [10] 0.019

MAPK9 (UniProt P45984)
inactive: [1] 0.028 | [2] -0.064 | [4] 0.056 | [5] 0.006 | [6] 0.17 | [7] -0.019 | [8] -0.021 | [9] 0.006 | [10] 0.027
active: [3] 0.44

MAPK8 isoform 3 (UniProt P45983)
UniProt P45983, sequence (P45983 whole entry, looked up): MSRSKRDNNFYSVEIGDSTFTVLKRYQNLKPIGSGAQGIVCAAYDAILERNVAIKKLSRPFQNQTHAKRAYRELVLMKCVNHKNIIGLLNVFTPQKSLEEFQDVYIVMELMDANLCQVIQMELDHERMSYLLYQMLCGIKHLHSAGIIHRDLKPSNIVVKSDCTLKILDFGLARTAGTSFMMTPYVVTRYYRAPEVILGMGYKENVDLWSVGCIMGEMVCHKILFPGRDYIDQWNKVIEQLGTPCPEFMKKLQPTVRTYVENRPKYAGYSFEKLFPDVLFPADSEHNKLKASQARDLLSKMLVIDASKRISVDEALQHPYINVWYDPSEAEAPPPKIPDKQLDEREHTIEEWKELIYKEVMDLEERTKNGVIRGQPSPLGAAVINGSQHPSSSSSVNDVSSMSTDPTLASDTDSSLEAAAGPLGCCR
active: [3] 0.541
inactive: [1] 0.01 | [2] -0.111 | [4] -0.07 | [5] -0.144 | [6] 0.135 | [7] 0 | [8] -0.022 | [9] 0.003 | [10] -0.042

MRPL30 isoform 2 (UniProt Q8TCC3)
inactive: [2] 0.034 | [3] -0.003 | [5] -0.002 | [6] -0.049 | [7] -0.034 | [8] -0.033 | [9] -0.003 | [10] -0.013
active: [1] 0.419

MGAT5 (UniProt Q09328)
UniProt Q09328, sequence (Q09328 whole entry, looked up): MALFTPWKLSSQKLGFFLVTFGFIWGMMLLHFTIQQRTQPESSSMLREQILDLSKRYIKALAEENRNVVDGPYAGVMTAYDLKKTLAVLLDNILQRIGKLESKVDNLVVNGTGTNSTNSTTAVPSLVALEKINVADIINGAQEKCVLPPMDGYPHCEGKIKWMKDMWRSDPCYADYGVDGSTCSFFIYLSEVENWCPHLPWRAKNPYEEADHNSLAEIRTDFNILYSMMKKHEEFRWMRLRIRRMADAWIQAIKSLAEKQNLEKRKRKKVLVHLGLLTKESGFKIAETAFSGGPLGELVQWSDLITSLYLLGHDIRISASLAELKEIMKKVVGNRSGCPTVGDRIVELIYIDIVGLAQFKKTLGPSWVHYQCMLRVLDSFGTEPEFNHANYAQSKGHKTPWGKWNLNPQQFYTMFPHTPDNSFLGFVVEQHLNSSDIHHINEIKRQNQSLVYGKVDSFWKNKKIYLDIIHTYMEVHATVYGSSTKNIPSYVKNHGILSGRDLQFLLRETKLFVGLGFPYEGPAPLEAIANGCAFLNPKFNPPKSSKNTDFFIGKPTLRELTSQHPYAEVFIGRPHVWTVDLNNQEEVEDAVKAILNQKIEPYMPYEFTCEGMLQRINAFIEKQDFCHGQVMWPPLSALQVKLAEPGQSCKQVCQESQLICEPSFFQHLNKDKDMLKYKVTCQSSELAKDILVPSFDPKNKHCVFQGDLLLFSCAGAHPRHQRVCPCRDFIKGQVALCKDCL
active: [4] -0.337
inactive: [1] 0.056 | [2] -0.009 | [3] -0.011 | [5] -0.026 | [6] 0.006 | [7] -0.095 | [8] 0.025 | [9] 0.054 | [10] -0.064

MARF1 (UniProt Q9Y4F3)
inactive: [1] -0.024 | [2] -0.194 | [3] 0.024 | [4] -0.157 | [5] -0.021 | [6] 0.053 | [7] 0.086 | [8] -0.056 | [10] 0.02

MAPK1 (UniProt P28482)
active: [3] 0.242
inactive: [1] 0.051 | [2] 0.061 | [4] 0.091 | [5] -0.007 | [6] -0.062 | [7] 0.031 | [8] -0.038 | [9] 0.043 | [10] 0.014

MAP1S (UniProt Q66K74)
inactive: [1] 0.027 | [2] -0.072 | [3] -0.01 | [4] 0.018 | [5] -0.015 | [6] 0.008 | [7] 0.06 | [8] 0.006 | [9] -0.008 | [10] -0.021

LDAH isoform 2 (UniProt Q9H6V9)
UniProt Q9H6V9, sequence (Q9H6V9 whole entry, looked up): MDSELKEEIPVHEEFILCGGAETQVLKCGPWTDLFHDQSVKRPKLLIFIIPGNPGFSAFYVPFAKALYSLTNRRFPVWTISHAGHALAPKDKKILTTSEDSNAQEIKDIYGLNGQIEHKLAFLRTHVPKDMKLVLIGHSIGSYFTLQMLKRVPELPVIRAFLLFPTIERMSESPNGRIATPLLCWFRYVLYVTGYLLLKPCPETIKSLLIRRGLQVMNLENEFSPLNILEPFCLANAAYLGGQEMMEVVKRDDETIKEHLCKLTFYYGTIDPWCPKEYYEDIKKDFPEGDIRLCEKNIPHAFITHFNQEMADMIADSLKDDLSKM
inactive: [1] 0.003 | [2] -0.124 | [3] -0.012 | [4] 0.012 | [5] -0.027 | [6] -0.03 | [7] 0.048 | [8] 0 | [9] -0.036 | [10] 0.004

LPCAT1 (UniProt Q8NF37)
inactive: [1] -0.117 | [2] 0.117 | [3] 0.067 | [4] 0.045 | [5] 0.097 | [6] 0.037 | [7] -0.063 | [8] 0.07 | [9] -0.01 | [10] -0.009

MEGF8 (UniProt Q7Z7M0)
inactive: [1] 0.03 | [2] 0.156 | [3] 0.058 | [5] -0.051 | [6] -0.01 | [7] 0.131

MDM1 (UniProt Q8TC05)
inactive: [1] -0.527 | [2] 0.007 | [3] -0.071 | [4] -0.126 | [5] -0.328 | [6] 0 | [7] -0.12 | [8] 0.018 | [9] -0.031 | [10] 0.14

MPZL1 (UniProt O95297)
UniProt O95297, sequence (O95297 whole entry, looked up): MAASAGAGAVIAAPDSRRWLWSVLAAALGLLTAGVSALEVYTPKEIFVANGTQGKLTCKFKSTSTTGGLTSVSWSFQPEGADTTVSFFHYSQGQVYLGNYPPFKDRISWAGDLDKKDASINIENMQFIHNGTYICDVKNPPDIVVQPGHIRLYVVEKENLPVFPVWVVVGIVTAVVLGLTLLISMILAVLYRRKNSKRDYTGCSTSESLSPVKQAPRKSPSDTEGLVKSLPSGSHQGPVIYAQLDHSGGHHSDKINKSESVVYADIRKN
inactive: [1] -0.01 | [2] 0.048 | [3] -0.014 | [4] 0.01 | [5] 0.028 | [6] 0.045 | [7] -0.082 | [8] 0.007 | [9] 0.012 | [10] 0.016

KLC1 isoform 6 (UniProt Q07866)
UniProt Q07866, sequence (Q07866 whole entry, looked up): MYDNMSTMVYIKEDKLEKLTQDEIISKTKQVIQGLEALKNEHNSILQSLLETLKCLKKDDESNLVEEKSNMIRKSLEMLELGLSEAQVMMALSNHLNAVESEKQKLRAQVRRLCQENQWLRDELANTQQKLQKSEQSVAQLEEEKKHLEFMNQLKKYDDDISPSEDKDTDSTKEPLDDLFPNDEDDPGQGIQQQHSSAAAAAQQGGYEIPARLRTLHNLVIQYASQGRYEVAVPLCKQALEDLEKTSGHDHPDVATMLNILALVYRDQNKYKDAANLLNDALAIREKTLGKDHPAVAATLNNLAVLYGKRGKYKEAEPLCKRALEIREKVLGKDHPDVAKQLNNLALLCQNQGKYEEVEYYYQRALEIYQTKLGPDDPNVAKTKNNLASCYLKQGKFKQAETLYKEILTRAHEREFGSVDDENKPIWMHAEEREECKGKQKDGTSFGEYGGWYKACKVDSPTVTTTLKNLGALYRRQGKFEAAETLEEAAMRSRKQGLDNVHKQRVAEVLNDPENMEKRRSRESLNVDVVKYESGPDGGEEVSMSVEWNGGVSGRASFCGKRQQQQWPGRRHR
inactive: [1] -0.015 | [2] -0.038 | [3] 0.02 | [4] -0.003 | [5] -0.018 | [6] 0.002 | [7] 0.002 | [8] 0.002 | [9] 0.014 | [10] -0.009

MRPL27 (UniProt Q9P0M9)
inactive: [1] 0.082 | [2] -0.017 | [3] 0.016 | [5] -0.028 | [6] -0.047 | [7] 0.008 | [8] -0.019 | [9] 0 | [10] 0.022

LRCH3 (UniProt Q96II8)
UniProt Q96II8, sequence (Q96II8 whole entry, looked up): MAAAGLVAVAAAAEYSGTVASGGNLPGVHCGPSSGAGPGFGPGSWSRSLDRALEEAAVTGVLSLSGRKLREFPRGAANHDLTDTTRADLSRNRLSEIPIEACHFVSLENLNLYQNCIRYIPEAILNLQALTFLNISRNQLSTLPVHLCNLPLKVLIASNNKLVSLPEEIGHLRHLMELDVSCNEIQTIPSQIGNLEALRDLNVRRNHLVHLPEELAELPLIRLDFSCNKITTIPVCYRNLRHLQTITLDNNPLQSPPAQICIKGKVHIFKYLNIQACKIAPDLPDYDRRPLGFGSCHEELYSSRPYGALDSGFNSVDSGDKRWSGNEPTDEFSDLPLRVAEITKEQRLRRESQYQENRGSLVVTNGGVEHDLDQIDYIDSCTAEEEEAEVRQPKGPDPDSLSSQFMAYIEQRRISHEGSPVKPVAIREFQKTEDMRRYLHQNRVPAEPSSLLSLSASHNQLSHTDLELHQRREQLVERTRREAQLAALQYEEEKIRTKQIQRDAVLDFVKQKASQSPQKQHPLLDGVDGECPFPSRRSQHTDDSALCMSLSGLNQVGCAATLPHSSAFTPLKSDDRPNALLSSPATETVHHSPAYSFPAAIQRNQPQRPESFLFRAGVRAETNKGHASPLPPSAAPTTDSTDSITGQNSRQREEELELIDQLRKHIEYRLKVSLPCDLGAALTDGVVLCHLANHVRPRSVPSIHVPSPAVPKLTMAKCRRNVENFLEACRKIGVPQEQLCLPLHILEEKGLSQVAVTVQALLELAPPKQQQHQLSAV
inactive: [1] 0 | [2] -0.238 | [3] -0.003 | [4] -0.002 | [5] 0.069 | [6] 0.021 | [7] 0.045 | [8] 0.021 | [9] -0.012 | [10] -0.075

MOCS3 (UniProt O95396)
inactive: [1] -0.213 | [2] -0.082 | [3] 0.111 | [4] -0.161 | [5] -0.008 | [6] 0.056 | [7] -0.094 | [8] 0.031 | [10] -0.231

KIF26A (UniProt Q9ULI4)
UniProt Q9ULI4, sequence (Q9ULI4 whole entry, looked up): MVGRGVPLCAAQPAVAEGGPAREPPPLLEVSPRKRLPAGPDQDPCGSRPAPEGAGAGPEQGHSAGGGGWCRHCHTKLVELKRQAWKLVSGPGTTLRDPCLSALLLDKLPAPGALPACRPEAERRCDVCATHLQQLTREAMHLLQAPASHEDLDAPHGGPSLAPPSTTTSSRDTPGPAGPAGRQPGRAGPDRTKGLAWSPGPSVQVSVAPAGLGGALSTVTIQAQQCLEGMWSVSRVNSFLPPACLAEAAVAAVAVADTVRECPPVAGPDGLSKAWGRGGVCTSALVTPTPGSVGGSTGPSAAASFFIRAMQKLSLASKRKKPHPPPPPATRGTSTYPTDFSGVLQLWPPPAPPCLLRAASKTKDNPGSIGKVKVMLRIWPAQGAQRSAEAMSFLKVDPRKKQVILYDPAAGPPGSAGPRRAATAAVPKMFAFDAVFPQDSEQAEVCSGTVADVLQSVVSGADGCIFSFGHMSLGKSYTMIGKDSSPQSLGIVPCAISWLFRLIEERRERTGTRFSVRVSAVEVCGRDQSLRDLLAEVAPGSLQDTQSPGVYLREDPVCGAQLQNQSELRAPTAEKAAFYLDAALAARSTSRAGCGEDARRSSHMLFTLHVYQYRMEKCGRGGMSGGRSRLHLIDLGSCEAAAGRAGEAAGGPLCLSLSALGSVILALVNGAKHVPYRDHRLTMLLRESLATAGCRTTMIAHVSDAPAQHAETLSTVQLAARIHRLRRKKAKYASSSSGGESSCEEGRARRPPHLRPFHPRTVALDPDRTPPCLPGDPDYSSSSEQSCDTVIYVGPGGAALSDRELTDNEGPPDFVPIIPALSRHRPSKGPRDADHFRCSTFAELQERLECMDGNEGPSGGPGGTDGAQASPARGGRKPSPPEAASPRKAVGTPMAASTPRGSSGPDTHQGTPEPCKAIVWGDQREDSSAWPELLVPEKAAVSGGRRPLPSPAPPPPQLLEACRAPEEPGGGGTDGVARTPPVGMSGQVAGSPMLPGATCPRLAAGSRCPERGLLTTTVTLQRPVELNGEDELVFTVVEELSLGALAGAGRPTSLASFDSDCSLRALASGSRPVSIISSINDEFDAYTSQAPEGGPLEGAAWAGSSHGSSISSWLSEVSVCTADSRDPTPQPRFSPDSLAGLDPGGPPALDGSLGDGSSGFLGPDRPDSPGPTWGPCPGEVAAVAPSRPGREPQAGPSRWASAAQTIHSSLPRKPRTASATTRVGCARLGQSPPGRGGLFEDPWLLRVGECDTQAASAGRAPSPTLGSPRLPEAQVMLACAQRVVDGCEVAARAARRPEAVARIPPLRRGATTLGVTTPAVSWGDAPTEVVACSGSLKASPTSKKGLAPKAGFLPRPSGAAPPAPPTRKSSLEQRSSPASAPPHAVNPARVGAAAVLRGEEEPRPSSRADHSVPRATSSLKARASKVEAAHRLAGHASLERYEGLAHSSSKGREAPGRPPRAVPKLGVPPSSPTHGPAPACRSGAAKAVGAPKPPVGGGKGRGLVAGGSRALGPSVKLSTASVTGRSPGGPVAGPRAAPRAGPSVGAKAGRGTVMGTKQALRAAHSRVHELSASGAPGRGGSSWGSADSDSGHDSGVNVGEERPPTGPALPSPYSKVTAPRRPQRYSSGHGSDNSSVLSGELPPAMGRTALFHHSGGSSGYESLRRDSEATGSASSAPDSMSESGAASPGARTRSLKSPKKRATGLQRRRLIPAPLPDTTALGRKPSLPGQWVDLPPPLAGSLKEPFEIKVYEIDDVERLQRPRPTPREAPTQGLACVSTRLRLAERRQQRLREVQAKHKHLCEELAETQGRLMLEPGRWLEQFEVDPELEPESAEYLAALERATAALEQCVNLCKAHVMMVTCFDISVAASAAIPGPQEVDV
active: [2] 0.566
inactive: [1] 0.022 | [3] -0.149 | [4] -0.105 | [5] -0.021 | [6] -0.052 | [7] 0.035 | [8] 0.004 | [10] 0.056

MOSPD2 (UniProt Q8NHP6)
inactive: [1] -0.028 | [2] -0.034 | [3] -0.03 | [4] 0.11 | [5] -0.015 | [6] 0.053 | [7] -0.026 | [8] 0.125 | [9] -0.027 | [10] -0.039

MARK3 (UniProt P27448)
inactive: [1] -0.071 | [2] -0.119 | [3] -0.188 | [4] -0.158 | [5] 0.113 | [6] 0.038 | [7] 0.129 | [8] 0.006 | [9] 0.003 | [10] -0.02

LSG1 (UniProt Q9H089)
active: [7] 0.303
inactive: [1] -0.079 | [2] -0.016 | [3] -0.046 | [4] 0.003 | [5] -0.077 | [6] 0.046 | [8] -0.017 | [9] -0.028 | [10] -0.059

KPNA4 (UniProt O00629)
inactive: [1] -0.098 | [2] 0.007 | [3] 0.014 | [4] -0.002 | [5] 0.008 | [6] 0.02 | [7] -0.059 | [8] -0.007 | [9] 0.002 | [10] 0.013

MAPKAPK2 (UniProt P49137)
inactive: [1] 0.069 | [2] -0.078 | [3] 0.077 | [4] -0.059 | [5] 0.025 | [6] -0.026 | [7] 0.046 | [8] -0.023 | [9] 0.114 | [10] -0.013

KRI1 (UniProt Q8N9T8)
inactive: [1] 0.017 | [2] -0.113 | [3] 0.016 | [4] 0.019 | [5] -0.012 | [6] 0.038 | [7] 0.009 | [8] 0.042 | [10] -0.106

LRPPRC (UniProt P42704)
inactive: [1] 0.076 | [2] -0.091 | [3] 0.011 | [4] 0.037 | [5] -0.041 | [6] 0.005 | [7] 0.079 | [8] 0.029 | [9] -0.006 | [10] -0.005
